# From the supplement of paper PMC12645437, “Orthogonal IMiD-Degron Pairs Induce Selective Protein Degradation in Cells” (ACS Chemical Biology, 2025)
# The full ranking holds about 8,300 sequences; the median of “log2 fold change of degron read counts, EGFP-low vs EGFP+ sorted cells (limma voom), compound-induced degradation” is about -1.1, and the highest 2% start at about 3.2. The entries come from a sample that favours the highest values as a whole.
# T1: CRBN, Q96SW2
# T1 chain: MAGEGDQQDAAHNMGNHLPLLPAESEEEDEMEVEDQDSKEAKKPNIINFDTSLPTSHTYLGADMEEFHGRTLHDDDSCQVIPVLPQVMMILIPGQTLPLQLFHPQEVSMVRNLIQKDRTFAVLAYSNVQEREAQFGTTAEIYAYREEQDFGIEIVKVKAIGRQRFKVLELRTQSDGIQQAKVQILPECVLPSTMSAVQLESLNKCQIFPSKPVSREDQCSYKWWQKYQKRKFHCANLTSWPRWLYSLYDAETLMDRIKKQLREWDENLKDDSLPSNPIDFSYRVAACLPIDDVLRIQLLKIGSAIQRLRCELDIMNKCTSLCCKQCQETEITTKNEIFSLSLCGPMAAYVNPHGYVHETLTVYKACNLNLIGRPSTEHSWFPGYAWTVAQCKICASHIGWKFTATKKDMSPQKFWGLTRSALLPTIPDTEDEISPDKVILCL
# Target: T1, CRBN, Q96SW2
# Assay: log2 fold change of degron read counts, EGFP-low vs EGFP+ sorted cells (limma voom), compound-induced degradation; higher = more compound-induced degradation of the degron-EGFP fusion; degrons are variants of IKZF1/3 zinc finger 2; compound dose not given here
# Settings: Jurkat, 18 h
# [1] = compound: compound 19 (5-tert-butyl-thalidomide)
# [2] = compound: compound 22 (5-morpholino-thalidomide)
# [3] = compound: compound 33 (diphenyl IMiD analogue)
# 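Also: pooled lentiviral library of zinc finger degron-EGFP fusions in mCherry-positive Jurkat cells, FACS-sorted after compound exposure, with degron abundance counted by next-generation sequencing.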
Sequence,log2 fold change of degron read counts [1],log2 fold change of degron read counts [2],log2 fold change of degron read counts [3],log2 fold change of degron read counts (compound: thalidomide)
"FDCEICGHGFTQKGNLLRHIKL [46F_47D_49E_50I_52G_53H_54G_55F_67L_, Q9UKT9]",-3.03,-3.17,-3,-2.57
"FSCEICGHVFTQKGNLLRHIKL [46F_47S_49E_50I_52G_53H_54V_55F_67L_, Q9UKT9]",-2.99,-2.93,-2.63,-2.67
"FYCDQCGAIFTQKGNLLRHIKL [46F_47Y_49D_50Q_52G_53A_54I_55F_67L_, Q9UKT9]",-1.03,-1.1,-1.87,-2.56
"FFCPICGAGFTQKGNLLRHIKL [46F_47F_49P_50I_52G_53A_54G_55F_67L_, Q9UKT9]",3.02,2.16,1.63,0.485
"FMCEVCGAVFTQKGNLLRHIKL [46F_47M_49E_50V_52G_53A_54V_55F_67L_, Q9UKT9]",-1.47,-0.776,2.27,0.961
"FECEVCGAVFTQKGNLLRHIKL [46F_47E_49E_50V_52G_53A_54V_55F_67L_, Q9UKT9]",-0.492,-0.885,1.58,2.31
"FYCEVCGAVFTQKGNLLRHIKL [46F_47Y_49E_50V_52G_53A_54V_55F_67L_, Q9UKT9]",3.58,3.79,2.82,0.689
"FVCDVCGADFTQKGNLLRHIKL [46F_47V_49D_50V_52G_53A_54D_55F_67L_, Q9UKT9]",-2.64,-1.98,-2.16,-1.73
"FSCEICGATFTQKGNLLRHIKL [46F_47S_49E_50I_52G_53A_54T_55F_67L_, Q9UKT9]",2.83,2.57,1.79,1.36
"FKCEICGATFTQKGNLLRHIKL [46F_47K_49E_50I_52G_53A_54T_55F_67L_, Q9UKT9]",-1.26,-3.54,-2.61,-1.06
"FDCEICGATFTQKGNLLRHIKL [46F_47D_49E_50I_52G_53A_54T_55F_67L_, Q9UKT9]",1.71,0.141,0.186,0.436
"FLCEICGATFTQKGNLLRHIKL [46F_47L_49E_50I_52G_53A_54T_55F_67L_, Q9UKT9]",-1.3,-1.41,0.852,1.8
"FYCEICGATFTQKGNLLRHIKL [46F_47Y_49E_50I_52G_53A_54T_55F_67L_, Q9UKT9]",3.58,4.05,2.59,1.19
"FQCEICGATFTQKGNLLRHIKL [46F_47Q_49E_50I_52G_53A_54T_55F_67L_, Q9UKT9]",0.665,2.58,2.4,3.26
"FCCEICGATFTQKGNLLRHIKL [46F_47C_49E_50I_52G_53A_54T_55F_67L_, Q9UKT9]",2.13,2.25,2.55,2.33
"FACEICGATFTQKGNLLRHIKL [46F_47A_49E_50I_52G_53A_54T_55F_67L_, Q9UKT9]",3.33,2.04,0.691,0.374
"FMCEICGATFTQKGNLLRHIKL [46F_47M_49E_50I_52G_53A_54T_55F_67L_, Q9UKT9]",-1.21,-0.67,2.2,1.15
"FRCEICGATFTQKGNLLRHIKL [46F_47R_49E_50I_52G_53A_54T_55F_67L_, Q9UKT9]",-0.98,-0.654,1.54,1.42
"FFCEICGATFTQKGNLLRHIKL [46F_47F_49E_50I_52G_53A_54T_55F_67L_, Q9UKT9]",3.27,3.8,1.79,1.49
"FTCEICGATFTQKGNLLRHIKL [46F_47T_49E_50I_52G_53A_54T_55F_67L_, Q9UKT9]",0.577,2.27,2.39,2.99
